Several values for one entry are separate records, joined by “and”; a condition that tells them apart may be missing. Identical values can stand only once. About 5,700 (36%) of roughly 16,000 compounds were called active. Inconclusive results (about 24%) are left out. Calls follow the shape of the dose curve; as a rule, active = well fitted curve in the direction sought with a large enough effect; inconclusive = small, poorly fitted or top-dose-only effect, or effect the other way; inactive = no such curve, though single readings can be large or run the other way. This is one part of the list.
% is scaled to controls: 0 for no effect and ±100 for the full control effect.

The target in the assay is Cytochrome P450 1A2 (Homo sapiens) (UniProt P05177). Put plainly: Cytochrome panel assay with activity outcomes. Conditions: recombinant CYP, pro-luciferin dealkylation, luminescence, p450-cyp1a2; series mostly up to 57.1 µM.
Chain of Cytochrome P450 1A2 (Homo sapiens) (P05177 whole entry, looked up): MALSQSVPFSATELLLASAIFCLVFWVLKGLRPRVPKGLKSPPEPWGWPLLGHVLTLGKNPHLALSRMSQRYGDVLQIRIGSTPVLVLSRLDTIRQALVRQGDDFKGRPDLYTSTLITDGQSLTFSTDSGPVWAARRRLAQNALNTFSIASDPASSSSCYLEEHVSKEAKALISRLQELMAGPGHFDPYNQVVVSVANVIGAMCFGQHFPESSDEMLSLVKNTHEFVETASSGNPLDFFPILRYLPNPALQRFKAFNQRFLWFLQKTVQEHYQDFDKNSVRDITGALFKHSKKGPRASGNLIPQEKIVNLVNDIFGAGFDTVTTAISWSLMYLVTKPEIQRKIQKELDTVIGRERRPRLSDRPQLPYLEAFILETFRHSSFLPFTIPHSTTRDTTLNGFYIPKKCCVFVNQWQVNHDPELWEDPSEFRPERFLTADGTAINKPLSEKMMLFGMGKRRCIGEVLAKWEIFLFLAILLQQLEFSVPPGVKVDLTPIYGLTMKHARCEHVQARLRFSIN
In the case of `Cc1nnc(S(=O)(=O)c2ccc(N=Nc3c(N)nc(N)nc3N)cc2)s1`, the activity, negative = inhibition was -10.2% [at 2.29 µM] (inactive).

For orientation: AC50 means the midpoint of the concentration-response curve, whichever way the signal moves. On to `CCCCN1CCC(COC(=O)c2cc(Cl)c(N)c3c2OCCO3)CC1`, for which the AC50 is 12600 nM (active). `CC(C)(CO[C@H]1C[C@H]2CC[C@@]1(C)C2(C)C)[N+](=O)[O-]`: the activity, negative = inhibition is -17.1% [at 11.4 µM] (inactive). On to `CNC(=O)/C=C1\NC(C)(C)Cc2c1ccc1ccccc21`, for which the AC50 is 6310 nM (active). On to `CCOC(=O)c1ccc(Nc2nc(C(=O)OCC)nc3ccccc23)cc1`, for which the half-maximal activity concentration (AC50) was 891 nM (active).

For the compound `O=C(Cn1cnc2ccccc2c1=O)Nc1nnc(SCc2ccccc2)s1`, the AC50 result was “inactive”. Regarding `O=C(CC1CCCC1)Nc1ccc2c(c1)CCC2`, the AC50 was 15800 nM (active). Take `Cc1nc(SCC(=O)Nc2c(C)nn(C)c2C)c2cnn(-c3ccccc3)c2n1`: the AC50 result is “inactive”. Turning to `Cc1cc(C)c2c(-n3cccc3)nn(CC#N)c2n1`, the AC50 is 2510 nM (active).

Turning to `O=C(N/N=C/c1cccc(OCc2ccccc2)c1)c1cccs1`, the AC50 is 2240 nM (active). Regarding `C[C@@H]1C[C@@H]2[C@H]3CCC4=CC(=O)C=C[C@]4(C)[C@]3(F)[C@@H](O)C[C@@]2(C)[C@@]1(O)C(=O)CO`, the AC50 result was “inactive”. For `CCCCc1n[nH]c2c1/C(=N/O)CC(c1ccccc1)C2` (stereo not given), the AC50 was 398 nM (active).

Turning to `CN1CCN(c2ncnc3ccc(-c4cccc(C#N)c4)cc23)CC1`, the AC50 was 1260 nM (active). Still for that read-out and setting: then `COc1cc(OC)c2nc(C)c3c(c2c1)N(c1ccc(O)cc1)CC3`, with 2240 nM (active); and `CCN1C(=O)CC(N2CCN(CC(=O)NC(C)C)CC2)C1=O` (stereo not given), with “inactive”; and `CCN(CC)CCCNC(=O)C1CCC(=O)N(c2ccc(OC)cc2)C1c1ccc(F)cc1` (stereo not given), with “inactive”. As for `COc1cccc(-c2nccc(NCc3ccccc3)n2)c1`, the AC50 was 501 nM (active). For the compound `CC(=O)Nc1ccc(C(=O)NNC(=O)CCc2ccccc2)cc1`, the AC50 result was “inactive”.

On to `CCC(CC)c1nnc(NC(=O)c2cccc(S(=O)(=O)N3CCc4ccccc43)c2)s1`, for which the AC50 result was “inactive”.

For the compound `Clc1ccc(Cl)c(Nc2ccnc(SCc3ccccc3)n2)c1`, the AC50 was 501 nM (active). `CC(C)CO/N=C1/C[C@@H](O)[C@@H](O)[C@@H]2[C@H]3C(=O)N(c4ccc(F)cc4F)C(=O)[C@@H]3CC[C@H]12`: the activity, negative = inhibition is 0.352% [at 11.4 µM] (inactive). On to `CCCCC[C@H](CC(=O)NO)C(=O)N[C@@H](C(=O)N1CCC[C@H]1CO)C(C)C`, for which the AC50 entry is “inactive”.

Consider `Cc1cc2c(nc1C)CCCN2C[C@H](O)CN1CCCc2nc(-c3ccc(Br)cc3)ccc21`, for which the activity, negative = inhibition is 3.9% [at 11.4 µM] (inactive) and 2.86% [at 11.4 µM] (inactive). Turning to `CC(C)(C)N1C(=O)[C@@H]2[C@H]3C(=CC[C@H]2C1=O)C(=O)[C@H]1O[C@H]1[C@H]3O`, the activity, negative = inhibition was -0.944% [at 11.4 µM] (inactive). `CCN1CCN(c2cc(=O)n(-c3cc(Cl)ccc3C)c(=O)[nH]2)CC1`: the AC50 result is “inactive”. Regarding `Cc1ccc(C2(C)NC(=O)N(CC(=O)Nc3cc(C)on3)C2=O)cc1` (stereo not given), the AC50 entry was “inactive”.

As for `CC(=O)C[C@H](O)[C@@H](NC(=O)OC(C)(C)C)C(C)C`, the activity, negative = inhibition is 0.505% [at 11.4 µM] (inactive). `CNc1nc(-c2ccccc2OC)nc2ccccc12`: the AC50 was 398 nM (active). Regarding `Cc1c(C(=O)N/N=C/c2ccccc2)sc(=S)n1C`, the concentration at half-maximal activity (AC50) is 891 nM (active). With `Cc1ccc(C2CC(=O)c3cnc(N4CCc5ccccc5C4)nc3C2)cc1` (stereo not given), the AC50 result is “inactive”.

On to `CC1=NN(c2ccccc2)C(=O)C1C(=O)c1ccc(Cl)cc1` (stereo not given), for which the AC50 result was “inactive”.

Take `CCOC(=O)C1=C(O)C(=O)N(Cc2ccccc2)C1`: the AC50 is 1000 nM (active). In the case of `Cc1cccc(CNc2ccnc(-c3cccc(C#N)c3)n2)c1`, the half-maximal activity concentration (AC50) was 398 nM (active). As to `O=C(CSc1nc2ccccc2s1)N1c2ccccc2Sc2ccccc21`, the AC50 was 708 nM (active).

For the compound `O=C(CSc1nnc(-c2ccccn2)n1Cc1ccco1)Nc1ccc2c(c1)OCO2`, the AC50 result was “inactive”. For the compound `N#Cc1cccc(C(c2nnnn2C2CCCC2)N2CCCCCC2)c1` (stereo not given), the AC50 result is “inactive”. For `c1ccc2cc(-c3csnn3)ccc2c1`, the AC50 was 112 nM (active). The same measure, in the same setting: the result for `COCCCNC(=O)c1c(NC(=O)c2cccs2)sc2c1CCCC2` reads 251 nM (active). Consider `O=C(NCCc1ccc(Cl)cc1)C1CCN(S(=O)(=O)N2CCC3(CC2)OCCO3)CC1`, for which the AC50 entry is “inactive”. As to `O=C(c1cnccn1)N1CCC2(CC1)CCN(c1ncccn1)CC2`, the AC50 entry was “inactive”. `Cc1ccccc1-c1ccc2ncnc(NC3CC3)c2c1`: the AC50 was 126 nM (active).

Take `CCCNC(=O)OC[C@@H]1O[C@H](CCO/N=C(\C)CCN2CCc3nc(-c4ccccc4)c(-c4ccccc4)cc3C2)C=C[C@@H]1Oc1ccc(OC)cc1`: the activity, negative = inhibition was -4.45% [at 11.4 µM] (inactive). `CCC(C)Nc1c([N+](=O)[O-])cc(C)cc1[N+](=O)[O-]` (stereo not given): the AC50 was 1780 nM (active). For `Cc1ccccc1-c1ccc2ncnc(N(C)C)c2c1`, the AC50 was 631 nM (active). For the compound `Cc1nc(NS(=O)(=O)c2ccccc2C)c2c3c(sc2n1)CCC3`, the AC50 was 3160 nM (active). Regarding `C=CC[C@@H]1C=C[C@H](O/N=C(\C)CCN2CCc3nc(-c4ccccc4)c(-c4ccccc4)cc3C2)[C@H](CO)O1`, the activity, negative = inhibition was 5.54% [at 11.4 µM] (inactive). As for `COc1ccc(NC(=O)c2cc(-c3cccnc3)nc3ccc(C)cc23)cc1OC`, the AC50 result is “inactive”. In the case of `CCCC(=O)N1CCN(c2ccc(NC(=O)c3sc4ccccc4c3Cl)cc2)CC1`, the AC50 result was “inactive”. For `COc1ccc(C(=O)Nc2ccc3c(c2)nc(CN2CCN(C(C)=O)CC2)n3C)cc1`, the AC50 entry was “inactive”. `C#CCCCO/N=C1/[C@H]2O[C@@H]2[C@@H](O)[C@H]2[C@H]1CCn1c(=O)n(Cc3cc4c(cc3Cl)OCO4)c(=O)n12`: the activity, negative = inhibition is 1.39% [at 11.4 µM] (inactive). As to `CCOC(=O)c1cnc(-c2ccccc2)nc1Oc1ccccc1`, the AC50 is 631 nM (active). In the case of `COc1cccc(-c2ccc3ncnc(NCc4cnc(C)cn4)c3c2)c1`, the concentration at half-maximal activity (AC50) is 2510 nM (active). As for `CCn1c(CCCc2nc3c([nH]2)c(=O)n(C)c(=O)n3C)nc2c1c(=O)n(C)c(=O)n2C`, the activity, negative = inhibition was -16.7% [at 2.29 µM] (inactive). In the case of `Cc1ccc(C(=O)NCCCN2CCOCC2)cc1N1CCCC1=O`, the AC50 result is “inactive”.

Regarding `C/C(CCN1CCc2nc(-c3ccccc3)c(-c3ccccc3)cc2C1)=N\O[C@@H](C)c1cc(-c2c(C)cc(C)cc2C)no1`, the activity, negative = inhibition is 9.44% [at 11.4 µM] (inactive).

The values are drawn from PubChem BioAssay AID1851 (National Center for Advancing Translational Sciences (NCATS), 2009).
